This is part of a sample that, as a whole, favours compounds with a hit. Of some 79,000 tested, about 15% had one in any assay. Cut-off read from the data, not from the text of the source: active = growth inhibition above about 70%; inactive = the rest. Where a SMILES comes first, the peptide text is derived from it. The star is where a group is joined. Cbz = O=C(OCc1ccccc1)*
Experiments:
[1] = NCI Yeast Anticancer Drug Screen. Data for the rad50 strain (AID 155);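 note: 0% = growth of vehicle-only cultures of the same strain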; settings: S. cerevisiae rad50 strain growth inhibition; at 50.0 µM; hits give high values
How it was run: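 Genetically altered yeast (DNA repair pathway); compound treatment; growth inhibition vs vehicle ctrl.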

[2] = NCI Yeast Anticancer Drug Screen. Data for the mec2-1 strain (AID 157); settings: S. cerevisiae mec2-1 strain, at 50.0 µM, hits give high values
How it was run: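 Strain: mec2-1 (DNA repair/cell cycle alteration). Compound exposure, then growth measured; inhibition expressed relative to vehicle.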

[3] = NCI Yeast Anticancer Drug Screen. Data for the sgs1 mgt1 strain (AID 161);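 note: 0% = growth of cultures given vehicle only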; settings: S. cerevisiae sgs1 mgt1 strain, at 50.0 µM, hits give high values
How it was run: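 Genetically altered yeast, compound exposure, growth inhibition relative to vehicle.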

[4] = NCI Yeast Anticancer Drug Screen. Data for the cln2 rad14 strain (AID 165);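 note: 0% = growth equal to vehicle treated cultures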; settings: S. cerevisiae cln2 rad14 strain, at 50.0 µM, hits give high values
How it was run: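 Compounds are applied to the cln2 rad14 yeast strain, and growth is then compared with that of vehicle-treated cultures to give inhibition.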

[5] = NCI Yeast Anticancer Drug Screen. Data for the bub3 strain (AID 167); settings: S. cerevisiae bub3 mutant strain, at 50.0 µM, hits give high values
How it was run: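 Yeast carrying a defined mutation is treated with each compound, and growth is compared with that of vehicle-exposed cells to give inhibition.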

[6] = NCI Yeast Anticancer Drug Screen. Data for the mlh1 rad18 strain (AID 175); settings: S. cerevisiae mlh1 rad18 strain growth inhibition; at 50.0 µM; hits give high values
How it was run: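 Read-out is yeast growth inhibition, calculated against vehicle-only controls. The compound was applied to a strain engineered with DNA damage repair alterations.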

Measured: growth inhibition

O=C1C(NS(=O)(=O)c2ccccc2)=C(n2cnc3ccccc32)C(=O)c2ccccc21
inactive: [1] 0.75% | [2] 4.4% | [3] 12.1% | [4] -1.95% | [5] 1.65% | [6] -58.8%

C/C(=N\NC(=O)CC(=O)N(C(=O)c1ccc(Cl)cc1)c1ccc(C)cc1)c1ccccc1O
inactive: [1] -2.05% | [2] -26% | [3] -10.2% | [4] 5.9% | [5] -1.3% | [6] -29.6%

CS(=O)(=O)OCC(Cc1ccccc1)N1C(=O)c2ccccc2C1=O (stereo unspecified)
inactive: [1] 1.3% | [2] 4.05% | [3] 17.9% | [4] 12.2% | [5] 26.9% | [6] 34.1%

NS(=O)(=O)c1ccc(NO)cc1
inactive: [1] -16.1% | [2] -7.45% | [3] 6.3% | [4] -15.2% | [5] 6.9% | [6] 9.85%

Cc1ccc(N2C(=O)CS/C2=C(\C#N)c2nc3ccccc3[nH]2)cc1
inactive: [1] -78.5% | [2] -62% | [3] -66.1% | [4] -57.9% | [5] -76.8% | [6] -40.2%

NC(=O)c1ccccc1NC(=O)CCCOc1ccccc1
inactive: [1] -11.5% | [2] 8.35% | [3] 16.8% | [4] -5.8% | [5] -14.3% | [6] 9.2%

O=C(O)C/C(=C\c1ccccc1)C(=O)O
inactive: [1] -3.15% | [2] -25.9% | [3] -17.4% | [4] 4% | [5] -24.2% | [6] -30.9%

CN(C)C(=O)C1C2CC3OC(=O)C1C3C2 (stereo unspecified)
inactive: [1] 15.8% | [2] -5.4% | [3] 6.2% | [4] -41.3% | [5] -1.65% | [6] -0.6%

O=C(O)c1ccccc1C(=O)OCC1CCc2ccccc2C1 (stereo unspecified)
inactive: [1] 5.45% | [2] 26.8% | [3] 28.3% | [4] 33% | [5] 51.4% | [6] 9.2%

CN1C2CC(=O)CC1[C@@H]1OC(c3ccccc3)O[C@H]21 (stereo partly specified)
inactive: [1] 6.65% | [2] -3.25% | [3] -15.4% | [4] 27.9% | [5] 17.6% | [6] 19.5%

CN1CCCC(NC(c2ccccc2)c2ccccc2)C1 (stereo unspecified)
inactive: [1] 25.4% | [2] 0.45% | [3] 23.9% | [4] -11.8% | [5] 34.5% | [6] 18.9%

CC1=CC2(C)Cc3cc(C)cc(C)c3S(=O)(=O)C2C(C(=O)O)=C1 (stereo unspecified)
inactive: [1] -11% | [2] -30.4% | [3] -13.9% | [4] -13.5% | [5] -14.8% | [6] -15.2%

O=C1C(c2ccccc2)=C(c2ccccc2)/C1=C\c1ccc(Cl)cc1Cl
inactive: [1] 7.4% | [2] -5.9% | [3] -13.9% | [4] -8.9% | [5] 5.5% | [6] -13.8%

CSCCC(NC=O)C(=O)O (stereo unspecified)
inactive: [1] -0.65% | [2] -5.35% | [3] 7.9% | [4] 1.05% | [5] 5.75% | [6] 3.8%

O=C(O)C(=O)Cc1c[nH]c2ccccc12
inactive: [1] 1.2% | [2] -7.55% | [3] 29.4% | [4] 7.3% | [5] -11.1% | [6] -3.7%

COC1NC(=O)Oc2ccccc21 (stereo unspecified)
inactive: [1] -6.25% | [2] 29.5% | [3] -8.95% | [4] -3.3% | [5] -12.5% | [6] -19.4%

COc1nc(NC2OC(CO)C(O)C(O)C2O)c(C(C)=O)c(=O)[nH]1 (stereo unspecified)
inactive: [1] 2.8% | [2] 1.05% | [3] 12.6% | [4] -0.1% | [5] -14.8% | [6] -3.95%

CC(C)CC(NC(=O)C(CO)NC(=O)OCc1ccccc1)C(=O)NC(Cc1ccc(O)cc1)C(N)=O (stereo not drawn) (Cbz-Ser-Leu-Tyr-NH2; configuration not given here)
inactive: [1] 47.5% | [2] -8.05% | [3] 27.6% | [4] 4.9% | [5] 3.95% | [6] 13.7%

C/C(CCn1[nH]c(=O)ccc1=O)=N\OCCCc1ccccc1
inactive: [1] 2.7% | [2] -27.6% | [3] 11.7% | [4] 16.3% | [5] -3% | [6] 11.5%

C(CN1CCC2CCC(C2)C1)=C(c1ccccc1)c1ccccc1 (stereo unspecified)
inactive: [1] 3.75% | [2] -1.3% | [3] 15.3% | [4] -17.9% | [5] 26.1% | [6] 4.35%

COc1ccc(C2CC(c3ccccc3)=Nc3ccccc3S2)cc1OC (stereo unspecified)
inactive: [1] 0.25% | [2] -26.3% | [3] 11.7% | [4] 4.15% | [5] 2.4% | [6] 3.75%

CCOC(=O)c1ccc(NC(=O)CNC2CCCCC2)cc1
inactive: [1] -0.05% | [2] -8.7% | [3] -3.2% | [4] -40.8% | [5] 4.55% | [6] -26.1%

N#Cc1c(O)c(N=Nc2ccccc2F)c(=O)n2c1[nH]c1ccccc12
inactive: [1] -24.4% | [2] -15.7% | [3] -10.4% | [4] 4.1% | [5] -6.85% | [6] -47.8%

O=C(Nc1ccccc1C(=O)O)C(=O)C(C(=O)c1ccccc1-c1ccccc1)C1OC(=O)c2ccccc21 (stereo unspecified)
inactive: [1] 26.1% | [2] 5.65% | [3] 4.2% | [4] -38.6% | [5] 6.25% | [6] 13.9%

Cc1cc(C(C)(C)C)nc(C(C)(C)C)c1
inactive: [1] 13.1% | [2] 6.4% | [3] 15.2% | [4] -60.6% | [5] 0.8% | [6] -4.85%

Cc1ccc(-c2cn3c(nc4ccccc43)c(C)n2)cc1
inactive: [1] -27.5% | [2] 5.5% | [3] 15.3% | [4] -7.95% | [5] 13% | [6] -29.5%

COc1ccc(OC)c(NC(=O)C(=O)C(C(=O)c2ccccc2F)C2OC(=O)c3ccccc32)c1 (stereo unspecified)
inactive: [1] -15.6% | [2] -20.2% | [3] -27.9% | [4] -15.8% | [5] -60.2% | [6] -41.2%

COC(=O)NC(Nc1ccc(C)cc1)(C(F)(F)F)C(F)(F)F
inactive: [1] 11.9% | [2] -8.9% | [3] -39.6% | [4] 5.9% | [5] -2.65% | [6] -4.7%

CCN(CC)CCOC(=O)CCC(C)=O
inactive: [1] 6.35% | [2] -31.5% | [3] -7.65% | [4] 0.8% | [5] -9.1% | [6] 7.45%

CC1CC[P+](C)(Cc2ccccc2)C1 (mixture of isomers)
inactive: [1] 8.7% | [2] 0.8% | [3] -18.4% | [4] 1.9% | [5] 5.45% | [6] 18.6%

O=C(NCCCl)NC(C1CC1)C1CC1
inactive: [1] 13.1% | [2] -2.9% | [3] 6.45% | [4] -58.1% | [5] 13.4% | [6] -3.95%

CC1COC2(CCCCC2)O1 (stereo unspecified)
inactive: [1] -25.2% | [2] -3.45% | [3] -44.1% | [4] -37% | [5] -14.8% | [6] -26.1%

CC(C)(C)C(c1ccccc1)[N+](C)(C)C (stereo unspecified)
inactive: [1] -22.2% | [2] -2% | [3] -2.05% | [4] 18.9% | [5] 15.2% | [6] 29.9%

C[N+]1(CCC(=O)c2ccco2)CC2CCC(CC2)C1 (stereo unspecified)
inactive: [1] 3.9% | [2] -18.1% | [3] -37.1% | [4] -24.9% | [5] -68.7% | [6] 0.45%

c1cncc(Cc2nc3ccccc3[nH]2)c1
inactive: [1] -26.9% | [2] -2.5% | [3] -22.9% | [4] -11.7% | [5] -5.1% | [6] -34%

CCC(CC)C(O)(C(=O)O)C(CC)CC
inactive: [1] 14.1% | [2] 13.7% | [3] 3.95% | [4] 3.3% | [5] 8.5% | [6] 32.8%

COC(=O)C1(NC(=O)C2(N3C(=O)c4ccccc4C3=O)CCCC2)CCCC1
inactive: [1] -7.95% | [2] -0.95% | [3] -12.7% | [4] -9.45% | [5] -17.9% | [6] 1.6%

COC(OC)c1cccc2c1C1(O)CCC3(CC21)OCCCCO3 (stereo unspecified)
inactive: [1] -9.35% | [2] -26.4% | [3] -42.5% | [4] -11.6% | [5] -42.9% | [6] -23.1%

O=CN1CCN(c2ccc3ccc(=O)[nH]c3n2)CC1
inactive: [1] -4.45% | [2] -24.2% | [3] 19.5% | [4] 9% | [5] -5.05% | [6] -14.2%

O=S=Nc1ccc([N+](=O)[O-])cc1Cl
inactive: [1] 5.7% | [2] -1.15% | [3] -2.9% | [4] -33.6% | [5] 10.7% | [6] 16.6%

O=C(O)c1oc2cccc3c2c1CCC3
inactive: [1] -3.6% | [2] 1.3% | [3] 5.4% | [4] -10.3% | [5] -1.35% | [6] -4.2%

Reference: PubChem BioAssay (NCI)
